# Screening results: PubChem, Broad Institute
# aSyn 5UTR act: Activators via SNCA 5'UTR binding, MLPCN | AID 1814 | 300,000 tested, 7.1% active | alpha-synuclein 5'UTR reporter, activators screen | activity score, % (tested at 7.5 µM), hits read low; in the data active = activity score below about -60%
# * hit, by the source's call. The list is a sample of the results.
SMILES,aSyn 5UTR act
O=c1[nH][nH]c(C(F)(F)F)c1C=Nc1ccc(Cl)cc1,-71*
CS(=O)(=O)c1nc2c(cc1C#N)CCCC2,-85*
COc1cccc2sc(/N=C/N(C)C)nc12,-81*
CCCc1cc(C(=O)Nc2cccc(C(C)=O)c2)no1,-80*
COC(=O)C1CCN(C(=O)CCCOc2ccccc2)CC1,-83*
N/C(=N\OC(=O)c1cccc(F)c1)c1ccccc1,-331*
Cn1cc([N+](=O)[O-])c(C(=O)Nc2nc(-c3ccc(Cl)cc3)cs2)n1,63
N#Cc1cccc(NCC(=O)Nc2ccc3c(c2)OCCO3)c1,-69*
O=C(CNc1ccc2c(c1)OCO2)N/N=C\c1cn(Cc2ccccc2)c2ccccc12,81
COc1ccc(NC(=S)Nc2ccc3snnc3c2)cc1,-107*
CN1CCN(C(=O)CCCN2C(=O)/C(=C/c3cccc(Br)c3)SC2=S)CC1,-218*
CCOC(=S)NC(=O)c1sc2ccccc2c1Cl,-84*
Cc1ccc2cc(C#N)c(SCC(=O)N3CCCC3)nc2c1,-81*
O=C(N/N=C/c1ccccn1)c1cc(-c2ccc3ccccc3c2)n[nH]1,-161*
COc1ccccc1C(=O)N=c1sc2c(C)ccc(OC)c2n1C,-80*
Oc1csc(Cc2nc(-c3ccc(Br)cc3)cs2)n1,-291*
O=C(Nc1ccc(N2CCOCC2)nc1)c1ccccc1Cl,-102*
O=C(O)/C=C/C(=O)Nc1ccc2c(c1)C(=O)c1ccccc1C2=O,-65*
O=C(Nc1ccc2sccc2c1)c1ccc(Cl)s1,-198*
Cc1cccc(-n2c(C)cc(C(=O)NC3CCCCC3)c2C)c1,-76*
NC(=O)N/N=C/c1ccc(-c2cccc(C(F)(F)F)c2)o1,-84*
COc1ccc(C(=O)Nc2nc(-c3cccs3)cs2)cc1,-91*
Cn1c(-c2ccc3nc(N)sc3c2)nc2cc(N)ccc21,-72*
Cc1cc(NC(=O)C(C)C)ncc1NC(=O)c1ccccn1,-88*
O=S(=O)(c1ccccc1)n1nc(-c2ccccc2)nc1NCc1ccco1,-65*
SMILES,aSyn 5UTR act
CCC1CCC(NC(=O)Nc2cccc(OC)c2)CC1 (stereo unspecified),-193*
CC1CCCC/C1=N\NC(=S)Nc1ccccc1 (stereo unspecified),-132*
O=C(Nc1nccs1)c1ccc(-c2ccc([N+](=O)[O-])cc2)o1,-141*
O=C(COC(=O)/C=C/c1ccccc1[N+](=O)[O-])Nc1ccc(OCc2ccccc2)cc1,-122*
C/C(=C\C(=S)Nc1ccccc1)Nc1ccc2ccccc2c1,-94*
C/C(=N\Nc1nc(C)cc(-c2ccccc2)n1)c1ccccc1,-102*
COc1ccc(N2C(=O)c3ccccc3NC2(C)C)cc1,-69*
Cc1cccn2cc(CSc3ccccc3N)nc12,-117*
c1ccc2nc(SCc3cn4ccccc4n3)cnc2c1,-66*
CCc1ccc2c(c1)C(=O)c1ccccc1C2=O,-199*
N#Cc1nc(-c2ccccc2F)oc1NCCc1ccccn1,-81*
COC(=O)c1[nH]c2c(c1C)C(=O)CC(c1cccs1)C2 (stereo unspecified),85
c1cc2c(cc1-c1csc(NNC3=NCCCCC3)n1)OCCO2,-70*
Cc1cccc(N2CCN(C(=O)c3c(-c4ccccc4)noc3C)CC2)c1C,65
CCOC(=O)c1c(C)[nH]c(N=Nc2ccc(C)cc2C)c1C,-106*
O=C(Nc1cccc(S(=O)(=O)N2CCCCCC2)c1)c1ccc2ccccc2n1,-89*
CCc1ccc(C2C(=O)c3ccccc3C2=O)cc1,-74*
Cc1cc(/C=C2/C(=O)N(C)C(=S)N2C)c(C)n1C1CC1,-140*
Cc1nc2ccc(NC(=O)CS(=O)(=O)c3ccccc3)cc2s1,-101*
O=C1N=C(N2CCCCC2)S/C1=C\c1ccc(Cl)cc1,-150*
COC(=O)c1ccc(C(=O)N=c2sccn2C)cc1,-148*
COc1ccc(C2=NN(c3nc(-c4ccc(CNC(C)=O)cc4)cs3)C(c3ccco3)C2)cc1 (stereo unspecified),-78*
CC(=O)O[C@]1(C(C)=O)CC[C@H]2[C@@H]3C=CC4=CC(=O)C=C[C@]4(C)[C@H]3CC[C@@]21C,-83*
COc1ccc(/C(N)=N/OC(=O)c2ccc(C)c([N+](=O)[O-])c2)cc1,-165*
Nc1nccc(/C=C/c2ccc(Cl)cc2)n1,-112*
SMILES,aSyn 5UTR act
CCc1noc(C)c1C(=O)Nc1nc(-c2cccs2)cs1,-66*
O=C(Nc1ccccc1O)c1csc2c1CCCC2,-157*
COc1ccccc1NC(=O)CSc1ccc(-c2ccc(-n3cccn3)cc2)nn1,-113*
COC(=O)c1ccc(N=Cc2c(-c3ccccc3)[nH][nH]c2=O)cc1,-216*
CCOc1cc(C2c3c(n[nH]c3C)C(=O)N2c2ccc(Br)cc2)ccc1O (stereo unspecified),-62*
O=C(O)c1cc(N/N=C/c2ccc(-c3ccccc3)cc2)ccc1Cl,-202*
Cc1ccccc1S(=O)(=O)Oc1ccc2ccc(O)cc2c1,-131*
CC(C)c1cc(C(=O)Nc2ccc3c(c2)OCO3)no1,-173*
COC(=O)COc1ccc(Cl)cc1C1Nc2ccccc2C(=O)N1c1ccc(OC)cc1 (stereo unspecified),-88*
O=C(/C=C/c1ccc(S(=O)(=O)NCc2ccco2)cc1)NCc1ccccc1Cl,-72*
CCN(CC)S(=O)(=O)c1ccc(N/N=C/c2ccc(O)cc2O)nc1,90
O=c1[nH]c(/C=C/c2ccccc2Cl)nc2ccccc12,-265*
CCOC(=O)/C=C/COc1ccccc1[N+](=O)[O-],-70*
Cc1cc(NC(=O)c2cc(C3CC3)on2)no1,-96*
CC(C)C(=O)Nc1nc(-c2ccc([N+](=O)[O-])cc2)cs1,-74*
CCCSc1ccc(C(=O)Nc2ccc(F)cc2F)cn1,-87*
CCOc1ccc(-n2nc3ccc(N)cc3n2)cc1,73
COc1ccc(/C=C/C(=O)c2ccc(O)cc2)cc1,-196*
CCN(CC)c1ccc(/C=N/n2nnnc2N)c(O)c1,-89*
O=C(NCCC1CCCCN1S(=O)(=O)c1cccs1)C(=O)Nc1ccc(F)cc1 (stereo unspecified),-87*
CCCCN1CCc2c1nc1ccc(Br)cc1c2N,-65*
O=C1C=CCC(/C=C/c2ccccc2)O1 (stereo unspecified),-104*
O=C(/C=C/c1ccccc1Cl)NCc1cccs1,-101*
COC(=O)c1ccc(NC(=O)C(=O)c2c[nH]c3ccccc23)cc1,-93*
Cc1cc(C)c2nc(N(CCCN(C)C)C(=O)C3=COCCO3)sc2c1,-91*
SMILES,aSyn 5UTR act
Cc1ccc(NC(=O)CCOc2ccccc2)cc1,-203*
CC(=O)Nc1ccc2nc(NC(=O)c3ccco3)sc2c1,-96*
O=C(CCCN1C(=O)/C(=C/c2ccccc2Cl)SC1=S)NNC(=O)c1ccccc1,62
COc1cc(/C=C2\Oc3cc(O)ccc3C2=O)ccc1O,-194*
O=C(O)c1ccc(Nc2nc(-c3ccccc3)cs2)cc1,-114*
c1cncc(C2Nc3ccccc3-c3nc4ccccc4n32)c1 (stereo unspecified),-92*
O=C(N/N=C/c1ccncc1)c1nc2ccccc2c(=O)[nH]1,-66*
Cc1ccc2c(c1)C(=O)C(=O)N2CCCOc1ccccc1C,-110*
COc1ccc(CC(=O)O/N=C(\N)c2ccccn2)cc1,-76*
Cc1cccc(C)c1OCc1cc(C(=O)N2CCN(c3ccc(F)cc3)CC2)no1,-72*
CC(C)CNC(=S)NC(=O)c1ccccc1Cl,-93*
O=C(Nc1ccc(Cc2ccncc2)cc1)c1cccs1,-66*
CN(C)c1cccc(C(=O)Nc2ccc3nc4n(c(=O)c3c2)CCCCC4)c1,-81*
CC(=O)Nc1ccc(-c2csc(NCc3ccco3)n2)cc1,-138*
O=C(Nc1ccc2c(c1)OCO2)c1cc(C2CC2)on1,-148*
